Hit rate of the full screen: of about 310,000 compounds, about 14,000 (4.5%) showed an effect of 50% or more. The effect is printed as a negative number. The sample holds strong results, similar compounds and a random draw of the others, so the mix is not that of the screen. *1 amine or outer side, *2 acyl side, *3 side chain or, on linkers, in order; H or OH if unused. Where a SMILES comes first, the peptide text is derived from it. Bridges are numbered along the chain shown (N, C = ends). [ ]: non-standard residue; d: D form. ξ: configuration not given here. hSer(Ph(2-I,4-NO2,6-CO)) = O=C([C@H](CCOc1c(I)cc([N+](=O)[O-])cc1C(=O)[*:3])N[*:1])[*:2]; ξD = NC(CC(=O)O)C(=O)O
target: human ether-à-go-go-related gene (hERG) potassium channel (human, UniProt Q12809); experiment: primary screen, population patch clamp on CHO cells stably expressing hERG; higher = less effect of the substance
Sequence (Q12809 whole entry, looked up): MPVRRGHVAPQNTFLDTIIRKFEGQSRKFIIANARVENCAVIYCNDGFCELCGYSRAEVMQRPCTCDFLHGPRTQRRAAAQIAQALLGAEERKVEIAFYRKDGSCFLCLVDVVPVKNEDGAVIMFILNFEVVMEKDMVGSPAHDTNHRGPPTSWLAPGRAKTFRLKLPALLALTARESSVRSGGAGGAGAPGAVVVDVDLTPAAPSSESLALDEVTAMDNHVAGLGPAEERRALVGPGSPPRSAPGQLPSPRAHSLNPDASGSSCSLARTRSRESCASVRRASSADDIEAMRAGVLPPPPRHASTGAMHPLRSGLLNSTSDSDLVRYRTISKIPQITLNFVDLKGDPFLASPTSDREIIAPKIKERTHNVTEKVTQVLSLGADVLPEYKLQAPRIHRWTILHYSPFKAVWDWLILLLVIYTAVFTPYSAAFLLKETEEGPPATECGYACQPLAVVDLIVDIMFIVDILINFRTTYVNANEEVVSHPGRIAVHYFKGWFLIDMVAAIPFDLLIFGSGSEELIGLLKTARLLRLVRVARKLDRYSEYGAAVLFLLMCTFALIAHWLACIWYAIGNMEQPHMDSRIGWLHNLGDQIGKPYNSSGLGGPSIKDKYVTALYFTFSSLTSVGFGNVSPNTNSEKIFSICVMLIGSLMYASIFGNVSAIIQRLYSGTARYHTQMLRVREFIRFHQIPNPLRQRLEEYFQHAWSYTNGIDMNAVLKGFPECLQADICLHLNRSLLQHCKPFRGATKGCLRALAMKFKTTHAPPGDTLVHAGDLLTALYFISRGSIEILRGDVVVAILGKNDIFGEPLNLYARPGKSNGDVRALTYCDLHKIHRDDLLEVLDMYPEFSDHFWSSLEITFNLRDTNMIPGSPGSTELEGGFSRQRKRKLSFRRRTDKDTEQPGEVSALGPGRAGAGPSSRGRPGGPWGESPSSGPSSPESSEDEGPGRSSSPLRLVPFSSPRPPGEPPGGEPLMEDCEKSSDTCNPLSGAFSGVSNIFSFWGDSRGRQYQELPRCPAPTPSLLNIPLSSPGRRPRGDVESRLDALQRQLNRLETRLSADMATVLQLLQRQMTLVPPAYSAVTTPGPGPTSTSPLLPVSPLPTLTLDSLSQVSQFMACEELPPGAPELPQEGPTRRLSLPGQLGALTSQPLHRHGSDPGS
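Also: peak tail current of the secondary pulse compared with the same well before compound.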

In order of falling “hERG current change (%, negative = inhibition) at 10uM” value:
1. O=C(CSc1nncc(=O)[nH]1)NC1CCCCC1  27%
2. O=C(Nc1ccc2ccccc2c1)c1ccccc1O  24.6%
3. COC(=O)CSc1ncnc2c1sc1nc3c(cc12)COC(C)(C)C3  23.5%
4. CC(=O)C1=C(O)C(=O)N(c2ccc(Br)cn2)C1c1ccccc1[N+](=O)[O-] (stereo not drawn)  20.2%
5. O=C(O)c1cccc(NC(=O)c2cn(-c3ccccc3)nc2-c2ccc([N+](=O)[O-])cc2)c1  19.5%
6. COc1cccc(N2C(=O)CN(Cc3ccc(OC)c(OC)c3)C2=S)c1  17%
7. O=S(=O)(Cc1ccccc1)Nc1cccc(F)c1  15.2%
8. CCCCN(CCO)CCCC  14%
9. C=CCc1c(C)nc2c(-c3ccccc3)cnn2c1N1CCOCC1  12.3%
10. Cc1ccc(CNc2nc(-c3cccs3)nc3ccccc23)cc1  12.1%
11. O=C1CCCc2nn(-c3ccccc3)nc21  11.3%
12. Cc1ccccc1NC(=O)Cc1nnc(N)s1  11.3%
13. Nc1ccc(N=Nc2ccccc2O)c(N)c1  10.9%
14. Cc1ccc(C(OC(=O)c2ccco2)C(=O)NC(C)(C)C)cc1 (stereo not drawn)  10.8%
15. CC1CN(C(=O)c2ccc(CNS(=O)(=O)c3cccc(C(F)(F)F)c3)cc2)CC(C)O1 (stereo not drawn)  9.72%
16. Cn1c(CSCc2ccc(F)cc2)nnc1SCC(=O)Nc1cccc(C(=O)O)c1  9.71%
17. COc1ccccc1-n1ccnc(SCC(=O)NCc2ccccc2Cl)c1=O  8.39%
18. COc1ccc(NC2=CC(=O)CC(C)(C)C2)cc1  7.6%
19. COC(=O)c1nn(-c2cccc(Cl)c2)ccc1=O  6.98%
20. C[C@@H]1NC(=O)[C@H](CC(N)=O)NC(=O)c2cc([N+](=O)[O-])cc(I)c2OCC[C@@H](C(=O)NC(CC(=O)O)C(N)=O)NC1=O (stereo partly drawn) (NA[hSer(Ph(2-I,4-NO2,6-CO))][ξD]-NH2; lactam N-3)  6.03%
21. CC(C)C[C@@H](CO)N1CCN(Cc2ccccc2)CCC1=O  6.02%
22. Cc1cccc(N(Cc2cc3cc(C)ccc3[nH]c2=O)C(=O)c2cccs2)c1  5.95%
23. CCOC(=O)C(C)Sc1nc(C2CC2)cc(C(F)(F)F)c1C#N (stereo not drawn)  5.04%
24. CC(C)C(CO)N1CCN(Cc2ccccc2)CCC1=O (stereo not drawn)  4.74%
25. CCOC(=O)[C@H]1[C@H]2COc3ccc(C)cc3[C@@H]2N2C(=O)CN(Cc3ccc(C)cc3)C(=O)[C@@]12C  4.36%
26. CCOc1ccc(-c2csc(NC(=O)C3CCCO3)n2)cc1 (stereo not drawn)  4.35%
27. [N-]=[N+]=NC[C@H](Cc1ccccc1)N1CCN(Cc2ccccc2)CCC1=O  3.9%
28. CC(C)(C)c1ccc(S(=O)(=O)n2c(CN3CCOCC3)nc3ccccc32)cc1  3.73%
29. Cc1cc(C)n(-c2nncn2/N=C/c2ccccc2F)n1  3.06%
30. O=C1CCN(Cc2ccc(O)cc2)CCN1[C@H](CO)Cc1ccccc1  2.51%
31. CC(C)C[C@@H](CC#N)N1CCN(CCc2ccccc2)CCC1=O  2.01%
32. CCCCCOc1ccc(NC(=O)C(=O)NCCCn2ccnc2)cc1  2%
33. CCCOc1ccc(NC2=CC(=O)CC(C)(C)C2)cc1  1.89%
34. Clc1ccc(-n2nnnc2-c2cnc3ccccc3c2-c2ccccc2)cc1  1.26%
35. CC(=O)Nc1nc2ccccc2n1CCN1CCOCC1  0.217%
36. Cl.FC(F)(F)c1ccc(CN2CCNCC2)cc1  0.155%
37. CCCN(CCO)Cc1cccc(Br)c1  -0.752%
38. N=C(N)Cc1ccccc1Sc1ccccc1.O=C(O)/C=C\C(=O)O  -1.09%
39. CCOc1[nH]n(-c2ccccc2)c(=O)c1C=Nc1ccccc1  -2.58%
40. COc1cc(OC)c(C(=O)NC2CCCCCC2)cc1OC  -3.27%
41. CC1(c2nnc(Cc3ccccc3)o2)CC(c2cccc(F)c2)=NO1 (stereo not drawn)  -3.35%
42. Cc1cc2nc(CCN3CCOCC3)n(S(=O)(=O)c3ccc(C(C)(C)C)cc3)c2cc1C  -3.7%
43. CN(C)Cc1ccccc1Sc1ccc(O)cc1O.O.O=C(O)/C=C\C(=O)O  -3.84%
44. CCOC(=O)Cn1nnnc1CN(CCc1ccccc1)Cc1cc2cc(CC)ccc2[nH]c1=O  -4.43%
45. CCn1c(SCC(=O)NNC(=O)c2ccccc2)nnc1-c1ccncc1  -5.25%
46. c1csc(CNc2nc(-c3cccs3)nc3ccccc23)c1  -6.81%
47. O=C(COc1ccccc1)N1CCN(C(=O)c2ccco2)CC1  -8.03%
48. COc1ccc(C(=O)NCc2cc(C)nc3ccccc23)cc1OC  -8.56%
49. COc1ccc(Br)cc1C(=O)N/N=C/c1cccnc1  -8.72%
50. CN(C)Cc1ccccc1Cc1ccccc1.O=C(O)/C=C\C(=O)O  -10.1%
51. O=C1CCN(Cc2ccc(Br)cc2)CCN1[C@H](CO)Cc1ccccc1  -10.4%
52. Cl.c1ccc(CNc2nc3ccccc3n2CCN2CCOCC2)nc1  -15.5%
53. Cc1ccc(SC[C@H](Cc2ccccc2)N2CCN(CCc3ccccc3)CCC2=O)cc1  -17.9%
54. CC(C)c1ccc(OCC(=O)Nc2ccccc2C(=O)N2CCOCC2)cc1  -18.9%
55. c1ccc(CN2CCC(Nc3nc(-c4ccccc4)nc4ccccc34)CC2)cc1  -20.5%
56. O=C1CC[C@H](O)CCN1[C@H](CSc1ccccc1)Cc1ccccc1  -21.7%
57. N/C(Cc1ccccc1Sc1ccccc1)=N\O.O=C(O)/C=C\C(=O)O  -22.2%
58. COc1ccc(C(=O)NCC(=O)OCC(=O)Nc2cc([N+](=O)[O-])ccc2F)cc1  -23.4%
59. O=C1CC[C@H](O)CCN1[C@H](CSc1ccc(Br)cc1)Cc1ccccc1  -24.3%
60. c1cncc(CNc2nc(-c3cccnc3)nc3ccccc23)c1  -25.3%
61. CCn1c(NCc2cc(OC)c(OC)c(OC)c2)nc2ccccc21.Cl  -25.3%
62. Clc1ccc(C2[C@H]3CN(CC4CCCCC4)[C@H](c4ccccc4)C34CC2(c2cccnc2)C4)cn1 (stereo partly drawn)  -26.1%
63. c1csc(CNc2nc3ccccc3n2CCN2CCOCC2)c1  -28%
64. Cc1ccc(S(=O)(=O)N(C)C)cc1NC(=O)CSc1nc2ccccc2[nH]1  -29.4%
65. CC(C)C[C@@H](CO)N1CCN(CCCc2ccccc2)CCC1=O  -31.1%
66. CCOc1ccc(CNc2nc3ccccc3n2C)cc1  -31.4%
67. COc1ccc(OCC(=O)N2CCN(C(=O)c3ccco3)CC2)cc1  -32.3%
68. C[C@H]1CCC(=O)N([C@H](CSc2ccccc2)Cc2ccccc2)CC1  -37%
69. COc1ccc(CCNC(=S)NC2CCN(Cc3ccccc3)CC2)cc1OC  -39.1%
70. COc1ccc(CNc2nc3ccccc3n2Cc2ccccc2)cc1OC  -44.7%
71. Cl.O=C1c2cccc3c2[C@H](CCC3)CN1[C@@H]1CN2CCC1CC2  -46.2%
72. O=C1CC[C@H](OCc2ccccc2)CCN1[C@H](CSc1ccccc1)Cc1ccccc1  -51%
73. CCN(CC)Cc1ccccc1Sc1ccccc1.O=C(O)/C=C\C(=O)O  -53.3%
74. COc1ccc(S(=O)(=O)n2c(CCN3CCOCC3)nc3ccccc32)cc1  -59.2%
75. COc1cccc(CNc2nc3ccccc3n2CCN2CCCCC2)c1  -59.3%
76. c1ccc(CN2CCC(Nc3nc(-c4cccs4)nc4ccccc34)CC2)cc1  -59.9%
77. CC(C)[C@@H](CSc1ccccc1)N1CCN(Cc2ccccc2)CCC1=O  -63.4%
78. CCOc1ccc(CNc2nc3ccccc3n2CCN2CCOCC2)cc1.Cl  -64.2%
79. COc1ccc(CNc2nc3ccccc3n2CCN2CCOCC2)cc1  -64.6%
80. CC1(C)CC(=O)C=C(Nc2ccc(OCC(F)(F)C(F)F)cc2)C1  -65.7%
81. CC(Cc1ccccc1Sc1ccccc1)N(C)C.O=C(O)/C=C\C(=O)O (stereo not drawn)  -69.5%
82. CC(C)C[C@@H](CSc1ccc(Br)cc1)N1CCN(CCc2ccccc2)CCC1=O  -70.6%
83. N#Cc1ccc(OCC(=O)N2CCN(C(=O)c3ccco3)CC2)cc1  -71%
84. O=C1CCN(Cc2ccccc2)CCN1[C@H](CSc1ccccc1)Cc1ccccc1  -72.1%
85. O=C1CCN(CCc2ccccc2)CCN1[C@H](CSc1ccc(Br)cc1)Cc1ccccc1  -74.6%
86. O=C1CCN(CCc2ccccc2)CCN1[C@H](CSc1ccccc1)Cc1ccccc1  -77.1%
87. c1ccc(CN2CCC(Nc3nc(-c4cccnc4)nc4ccccc34)CC2)cc1  -80.5%

— PMC4336329 (PLoS ONE, 2015)
